PubChem BioAssay (NCATS)
Results filed as inconclusive are left out. The source made the active and inactive calls. Unless noted, calls follow the shape of the dose curve; as a rule, active = well fitted curve in the direction sought with a large enough effect; inconclusive = small, poorly fitted or top-dose-only effect, or another doubt; inactive = no such curve, though single readings can be large; an effect the other way counts as inactive or inconclusive.

What was measured:
[1] = qHTS profiling for inhibitors of Plasmodium falciparum proliferation (AID 504749);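 also: 0% = DMSO vehicle and full inhibition = artemisinin control; nearly all actives have a fitted effect of over 60% in size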; settings: P. falciparum in erythrocytes, SYBR Green DNA, 72 h
Procedure, shortened: (§1)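 Parasite proliferation within erythrocytes, 72 h exposure. Endpoint: SYBR Green I fluorescence after overnight lysis at room temperature. Controls: 0.29 uM artemisinin, DMSO.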

3D7 = assay: as above; settings: P. falciparum in erythrocytes, SYBR Green DNA, 72 h; series mostly up to 28.7 µM
Procedure, shortened: as §1

7G8 = assay: as above; settings: P. falciparum in erythrocytes, SYBR Green DNA, 72 h; series mostly up to 28.7 µM
Procedure, shortened: as §1

AA1029 = assay: as above; settings: P. falciparum in erythrocytes, SYBR Green DNA, 72 h; series mostly up to 28.7 µM
Procedure, shortened: as §1

AS120 = assay: as above; settings: P. falciparum in erythrocytes, SYBR Green DNA, 72 h; series mostly up to 28.7 µM
Procedure, shortened: as §1

ATS189 = assay: as above; settings: P. falciparum in erythrocytes, SYBR Green DNA, 72 h; series mostly up to 28.7 µM
Procedure, shortened: as §1

ATS95 = assay: as above; settings: P. falciparum in erythrocytes, SYBR Green DNA, 72 h; series mostly up to 28.7 µM
Procedure, shortened: as §1

C2A = assay: as above; settings: P. falciparum in erythrocytes, SYBR Green DNA, 72 h; series mostly up to 28.7 µM
Procedure, shortened: as §1

CP185 = assay: as above; settings: P. falciparum in erythrocytes, SYBR Green DNA, 72 h; series mostly up to 28.7 µM
Procedure, shortened: as §1

[2] = qHTS drug screen for cell cycle checkpoint inhibitors in PARPi-resistant BRCA-mutant ovarian cancer cell lines. (AID 1963452; calls by dose curve; also: potency is read from the fitted curve at half-maximal effect); settings: PEO1/OlaR viability, CellTiter-Glo luminescence, 96 h; for Z-AUC: stronger effect = lower value
Procedure, shortened: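 PEO1, PEO4 and PEO1/OlaR ovarian cancer cells, 600 per well, exposed 96 h at 37C to a dilution series. Viability read by CellTiter-Glo luminescence, normalized to DMSO and empty wells; activity summarized as Z-AUC.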

[3] = molecular target: Cytochrome P450 2D6 (Homo sapiens) (UniProt P10635); assay: qHTS for inhibitors of CYP2D6 against the NCATS DSHEA and TCM libraries (AID 1919972); settings: CYP2D6 enzymatic inhibition, luminescence qHTS; series mostly up to 34.1 µM; also: % is scaled to controls: 0 for no effect and ±100 for the full control effect
Chain of Cytochrome P450 2D6 (Homo sapiens) (P10635 whole entry, looked up): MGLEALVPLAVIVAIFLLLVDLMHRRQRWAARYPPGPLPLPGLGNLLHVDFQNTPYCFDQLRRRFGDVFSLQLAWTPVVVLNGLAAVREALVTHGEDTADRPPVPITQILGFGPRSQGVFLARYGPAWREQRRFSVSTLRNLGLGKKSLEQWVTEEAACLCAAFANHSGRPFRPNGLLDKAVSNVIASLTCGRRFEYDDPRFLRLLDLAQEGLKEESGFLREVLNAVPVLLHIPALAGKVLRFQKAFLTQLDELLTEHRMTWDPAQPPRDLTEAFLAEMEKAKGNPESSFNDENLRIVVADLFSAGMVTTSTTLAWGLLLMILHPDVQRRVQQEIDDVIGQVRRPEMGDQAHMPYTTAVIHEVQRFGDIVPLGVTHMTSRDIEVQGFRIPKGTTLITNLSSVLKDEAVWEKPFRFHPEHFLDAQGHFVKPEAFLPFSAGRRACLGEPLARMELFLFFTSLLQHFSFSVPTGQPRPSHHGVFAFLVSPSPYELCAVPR
Procedure, shortened: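 Luminescent P450-Glo read-out of CYP2D6 turnover of a luciferin substrate after NADPH-driven reaction of 30-45 min at room temperature. Compounds were first preincubated 15 min with enzyme at titrated concentrations; quinidine was the intraplate control.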

[4] = molecular target: Cytochrome P450 2C19 (Homo sapiens) (UniProt P33261); assay: qHTS for inhibitors of CYP2C19 against the NCATS DSHEA and TCM libraries (AID 1919974); settings: CYP2C19 enzyme inhibition, luminescence qHTS; series mostly up to 34.1 µM;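 also: luminescence from luciferin released by CYP2C19 oxidation of a pro-luciferin substrate; % is scaled to controls: 0 for no effect and ±100 for the full control effect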
Chain of Cytochrome P450 2C19 (Homo sapiens) (P33261 whole entry, looked up, canonical isoform): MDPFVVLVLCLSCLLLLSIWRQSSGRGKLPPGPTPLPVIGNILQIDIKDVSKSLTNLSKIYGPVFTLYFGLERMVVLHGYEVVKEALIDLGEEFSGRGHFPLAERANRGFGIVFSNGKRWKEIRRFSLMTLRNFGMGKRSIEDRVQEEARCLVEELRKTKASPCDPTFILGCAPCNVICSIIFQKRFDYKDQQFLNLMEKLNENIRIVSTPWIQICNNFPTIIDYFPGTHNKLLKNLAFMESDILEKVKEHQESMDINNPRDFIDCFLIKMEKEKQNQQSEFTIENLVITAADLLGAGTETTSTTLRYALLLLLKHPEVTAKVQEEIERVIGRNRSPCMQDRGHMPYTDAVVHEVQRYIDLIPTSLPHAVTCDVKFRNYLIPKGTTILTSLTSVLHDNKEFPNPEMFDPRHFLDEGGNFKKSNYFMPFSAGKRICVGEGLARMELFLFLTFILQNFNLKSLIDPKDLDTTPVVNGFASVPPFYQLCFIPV
Procedure, shortened: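 Read-out is luminescence after P450-Glo detection (30 min, RT). Before that: 15 min compound–enzyme preincubation, then 30-45 min reaction with 1x NADPH regeneration solution, substrate concentration isoform-specific.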

[5] = KB-3-1 P-gp reporter qHTS against the NCATS DSHEA and TCM libraries (AID 1919975); settings: KB-3-1 parental cells, CellTiter-Glo luminescence viability, 72 h; series mostly up to 26.1 µM; also: 0% is about no effect
Procedure, shortened: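 Parental KB-3-1 cells, 500 cells/well, in DMEM with 10% FBS, exposed 72 h at 37 C to compounds in concentration-response. Viability read by CellTiter-Glo luminescence after 30 min at room temperature.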

[6] = qHTS Counterscreen for compound interference against the NCATS DSHEA and TCM libraries (AID 1919978); settings: firefly luciferase detection reagent interference, luminescence;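 also: compounds preincubated with 1 µM D-luciferin or buffer before detection reagent; % of control where 0% means no effect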
Procedure, shortened: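 Firefly luciferase detection reagent was added after compounds (19.5 nM–39.8 uM final) had been incubated 15 min at room temperature with 1 uM D-luciferin or with 100 mM phosphate buffer alone. Luminescence was read after 30 min at room temperature.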

[7] = Dual reporter qHTS for agonist of Pregnane X Receptor (hPXR) against the NCATS DSHEA and TCM libraries: Fluorescence readout (AID 1920058); settings: PXR dual reporter cells; series mostly up to 40 µM; also: 0% is about no effect
Procedure, shortened: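 HepG2 hPXR-Luc, 2000 cells/well, 5 h attach; cpds ~24 h, 37 °C/5% CO2; CellTiter-Fluor 1 h; fluor. Ex/Em 405/540 nm = viability.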

[8] = molecular target: Nuclear receptor subfamily 1 group I member 2 (Homo sapiens) (UniProt O75469); assay: Dual reporter qHTS for agonist of Pregnane X Receptor (hPXR) against the NCATS DSHEA and TCM libraries: Luminescence readout (AID 1920059); settings: hPXR dual reporter cells, luciferase luminescence agonist; series mostly up to 40 µM; also: 0% is about no effect
Chain of Nuclear receptor subfamily 1 group I member 2 (Homo sapiens) (O75469 whole entry, looked up): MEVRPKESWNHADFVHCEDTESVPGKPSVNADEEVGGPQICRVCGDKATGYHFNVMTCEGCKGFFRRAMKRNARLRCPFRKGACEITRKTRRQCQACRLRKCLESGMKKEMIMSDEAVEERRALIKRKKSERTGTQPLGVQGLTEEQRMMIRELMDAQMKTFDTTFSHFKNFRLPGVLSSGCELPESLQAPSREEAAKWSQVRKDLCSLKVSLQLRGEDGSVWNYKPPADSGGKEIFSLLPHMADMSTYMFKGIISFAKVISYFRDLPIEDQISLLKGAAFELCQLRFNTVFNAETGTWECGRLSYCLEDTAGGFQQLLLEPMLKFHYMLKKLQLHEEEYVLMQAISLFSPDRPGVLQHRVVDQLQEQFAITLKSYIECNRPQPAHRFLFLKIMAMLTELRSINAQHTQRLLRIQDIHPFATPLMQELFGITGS
Procedure, shortened: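 hPXR-LucHepG2 cells in phenol red-free DMEM with 5% charcoal-stripped FBS, 2000 cells/well, attached 5 h, then exposed 24 h at 37C to compounds; rifampicin as positive agonist control (2.8 nM–92 uM). Luciferase luminescence read.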

[9] = molecular target: Nuclear receptor subfamily 1 group I member 2 (Homo sapiens) (UniProt O75469); assay: Dual reporter qHTS for antagonist of Pregnane X Receptor (hPXR) against the NCATS DSHEA and TCM libraries: Luminescence Readout (AID 1920060); settings: hPXR dual reporter cells, luciferase luminescence, antagonist mode; series mostly up to 40 µM;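 also: HepG2 cells carrying hPXR luciferase reporter stimulated with rifampicin at 2 µM; 0% is about no effect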
Procedure, shortened: (§2)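 HepG2 hPXR-Luc, 2000 cells/well, charcoal-stripped FBS medium; 5 h attach; RIF 2 uM final; 24 h 37C/5% CO2; CellTiter-Fluor 1 h, fluor 405/540; ONE-Glo 30 min RT, lum.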

[10] = Dual reporter qHTS for antagonist of Pregnane X Receptor (hPXR) against the NCATS DSHEA and TCM libraries: Fluorescence Readout (AID 1920061); settings: PXR dual reporter cells, antagonist mode; series mostly up to 40 µM; also: 0% is about no effect
Procedure, shortened: as §2

[11] = at 12.8 µM (top of the series), parasite line A
[12] = at 12.8 µM (top of the series), parasite line B
[13] = measured here: PEO1 parental Z-AUC
[14] = at 28.7 µM (top of the series), parasite line A
[15] = at 28.7 µM (top of the series), parasite line B

Nc1ccc(C(=O)NCC(=O)O)cc1
inactive: activity, negative = inhibition [1, 11] 7.06% | activity, negative = inhibition [1, 12] 8.58% | Potency (3D7) | Potency (7G8) | Potency (AA1029) | Potency (AS120) | Potency (ATS189) | Potency (ATS95) | Potency (C2A) | Potency (CP185)

Nc1nc(Cl)nc2c1ncn2[C@@H]1O[C@H](CO)[C@@H](O)[C@@H]1F
-1.93: Z-AUC [2, 13]
-1.97: Z-AUC ([2]; measured here: PEO4 Z-AUC)
active: Potency [2] 97.7 nM

CC(=O)NC(=O)c1ccccc1O
inactive: activity, negative = inhibition [1, 14] -1.16% | activity, negative = inhibition [1, 15] 7.59% | Potency (3D7) | Potency (7G8) | Potency (AA1029) | Potency (AS120) | Potency (ATS189) | Potency (ATS95) | Potency (C2A) | Potency (CP185)

CC(=O)Nc1ncc([N+](=O)[O-])s1
inactive: activity, negative = inhibition [1, 14] 11.2% | activity, negative = inhibition [1, 15] 9.19% | Potency (3D7) | Potency (7G8) | Potency (AA1029) | Potency (AS120) | Potency (ATS189) | Potency (ATS95) | Potency (C2A) | Potency (CP185)

O=C(O)CCNC(=O)c1ccccc1
inactive: activity, negative = inhibition [1, 14] 0.623% | activity, negative = inhibition [1, 15] 11.8% | Potency (3D7) | Potency (7G8) | Potency (AA1029) | Potency (AS120) | Potency (ATS189) | Potency (ATS95) | Potency (C2A) | Potency (CP185)

O=C1C(CCS(=O)c2ccccc2)C(=O)N(c2ccccc2)N1c1ccccc1 (centres undefined)
inactive: activity, negative = inhibition [1, 11] -4.48% | activity, negative = inhibition [1, 12] 5.16% | Potency (3D7) | Potency (7G8) | Potency (AA1029) | Potency (AS120) | Potency (ATS189) | Potency (ATS95) | Potency (C2A) | Potency (CP185)

Nc1nc(N)c(-c2ccccc2)s1
inactive: activity, negative = inhibition [1, 14] 18.4% | activity, negative = inhibition [1, 15] 11.9% | Potency (3D7) | Potency (7G8) | Potency (AA1029) | Potency (AS120) | Potency (ATS189) | Potency (ATS95) | Potency (C2A) | Potency (CP185)

c1ccc(CC2=NCCN2)cc1
inactive: activity, negative = inhibition [1, 11] -1.06% | activity, negative = inhibition [1, 12] -2.59% | Potency (3D7) | Potency (7G8) | Potency (AA1029) | Potency (AS120) | Potency (ATS189) | Potency (ATS95) | Potency (C2A) | Potency (CP185)

CCN1CCN(C(=O)N[C@@H](C(=O)N[C@@H]2C(=O)N3C(C(=O)O)=C(CSc4nnnn4C)CS[C@H]23)c2ccc(O)cc2)C(=O)C1=O
0.224: Z-AUC ([2]; measured here: PEO4 Z-AUC)
inactive: Z-AUC [2] 0.353
0.559: Z-AUC [2, 13]

CCCCCCCCCCCCCCCC(=O)O
inactive: outcome [3] | outcome [4] | outcome [5] | max response [6] 2.55% | outcome [7] | outcome [8] | outcome [9] | outcome [10] | activity, negative = inhibition [1, 14] -0.389% | activity, negative = inhibition [1, 15] 7.62% | Potency (3D7) | Potency (7G8) | Potency (AA1029) | Potency (AS120) | Potency (ATS189) | Potency (ATS95) | Potency (C2A) | Potency (CP185)
